Results filed as inconclusive are left out. Some of the results follow. Activity calls are given as the source filed them. Unless noted, the call rests on the fitted dose curve; in most records, active means well fitted curve in the direction sought with a large enough effect; inconclusive means small, poorly fitted or top-dose-only effect, or another doubt; inactive means no such curve, though single readings can be large; an effect the other way counts as inactive or inconclusive.
Experiments:
[1] = biological target: Voltage-gated inwardly rectifying potassium channel KCNH2 (Homo sapiens) (UniProt Q12809); assay: qHTS Assay for Small Molecule Inhibitors of the Human hERG Channel Activity (AID 588834);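 further: lower thallium flux fluorescence means stronger hERG block; nearly all actives have a fitted effect of over 50% in size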; further: potency means the concentration at half of the fitted maximal effect
Outline: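 hERG block measured as reduced thallium-dye (FluxOR) fluorescence after stimulation buffer addition, read over 2 min. Cells were hERG-BacMam-transduced U2OS exposed to compound ~10 min […]; concentration-response fitted with Hill equation for AC50.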

[2] = biological target: Luciferin 4-monooxygenase (Photinus pyralis) (UniProt P08659); assay: Biochemical firefly luciferase enzyme assay for NPC (AID 624030); further: nearly all actives have a fitted effect of over 70% in size; further: potency means the concentration at half of the fitted maximal effect
Outline: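 Purified P. pyralis luciferase at 10 nM in 50 mM Tris Acetate (final), luminescence read within 5 minutes of enzyme addition to compounds. Activity normalised to PTC124 versus DMSO; concentration-response curves classed by r2, magnitude and activity.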

[3] = S16 Schwann cell viability assay (CellTiter-Glo assay) (AID 624031);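 further: series mostly up to about 58 µM; plate controls were DMSO-treated cells for no effect and cell-free wells for full effect; nearly all actives have a fitted effect of over 70% in size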
Outline: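 Native S16 Schwann cells (rat), serum-containing medium, overnight attachment then 24 h drug exposure at 37 °C/5% CO2. CellTiter-Glo ATP signal; normalized to cell-free and vehicle wells.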

[4] = S16 Schwann cell PMP22 intronic element firefly luciferase assay (AID 624032); further: nearly all actives have a fitted effect of over 30% in size; further: potency means the concentration at half of the fitted maximal effect
Outline: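 Rat S16 Schwann cells stably carrying firefly luciferase driven by a PMP22 intronic element, in 10% FBS, treated 24 h at 37 C. ONE-Glo luminescence normalized to PTC124 control and DMSO (0%); curves classed by r2, magnitude and activity.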

[5] = S16 Schwann cell PMP22 intronic element beta-lactamase assay (AID 624044; calls by dose curve;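 further: 0% = DMSO and -100% = potassium clavulanate positive control; nearly all actives have a fitted effect of over 15% in size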)
Outline: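 Beta-lactamase reporter under a PMP22 intronic regulatory element in stable S16 rat Schwann cells; 24 h compound exposure. 460 nm blue signal normalized between DMSO (0%) and potassium clavulanate, with 535 nm FRET tracking viability; curves classed by r2 and response.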

[6] = qHTS assay for small molecule agonists of the antioxidant response element (ARE) signaling pathway (AID 651741; active means well fitted activation curve with a large enough effect in the signal ratio; the % refers to the signal ratio; further: potency means the concentration at half of the fitted maximal effect)
Outline: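 Stably integrated ARE-beta-lactamase reporter HepG2 cells; 16 h compound incubation, 37 C; LiveBLAzer FRET substrate 2 h at room temperature; fluorescence intensity.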

[7] = qHTS assay for environmental chemicals that activate the Aryl hydrocarbon Receptor (AhR) signaling pathway (AID 651777); details: 1A2-DRE human hepatoma cells, luciferase, 24 h; hits give high values; further: % of control where 0% means no effect; nearly all actives have a fitted effect of over 15% in size
Outline: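 Induction of CYP1A2 transcription through AhR is detected by luciferase in 1A2-DRE hepatoma cells. Compounds or DMSO act for 24 hr at 37 C before a 30 min One-Glo step at room temperature.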

[8] = qHTS assay for small molecule agonists of the antioxidant response element (ARE) signaling pathway measured by Nrf2-dependant transcriptional activity (AID 720636; active means well fitted curve in the direction sought with a large enough effect in the repeat runs; an effect the other way counts as inactive or inconclusive;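 further: HepG2 cells with an ARE-driven luciferase reporter; % of control where 0% means no effect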)
Outline: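 We exposed ARE-luc HepG2 cells, seeded in assay medium with 1% dialyzed FBS and allowed 6 hr to adhere, to test compounds overnight (16 hr, 37 C) before measuring luciferase with ONE-Glo.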

[9] = qHTS assay for small molecule agonists of the antioxidant response element (ARE) signaling pathway measured by Nrf2-dependant transcriptional activity - cell viability counter screen (AID 720653; active means well fitted curve in the direction sought with a large enough effect in the repeat runs; an effect the other way counts as inactive or inconclusive; further: on the % scale 0 is the no-effect control and ±100 the full control effect); details: ARE-bla HepG2 viability, CellTiter-Glo ATP luminescence, 16 h; hits give low values
Outline: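 ARE-bla HepG2 cells treated with compounds for 16 h at 37C; this counter screen measures viability as intracellular ATP by CellTiter-Glo luminescence after 30 min at room temperature.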

[10] = biological target: DNA polymerase kappa (Homo sapiens) (UniProt Q9UBT6); assay: qHTS for Inhibitors of Polymerase Kappa: Confirmatory Assay for Cherry-picked Compounds (AID 720501); details: purified Pol-kappa, fluorescent strand-displacement substrate; further: potency means the concentration at half of the fitted maximal effect
Outline: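 10 nM human Pol-kappa was preincubated with compound 15 min at room temperature, then 50 nM (final) primer/template substrate with TAMRA-labeled reporter strand and BHQ-2-labeled template added. Fluorescence (Ex 525, Em 598 nm) read at 0 and 10 min.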

Chain of Voltage-gated inwardly rectifying potassium channel KCNH2 (Homo sapiens) (Q12809 whole entry, looked up): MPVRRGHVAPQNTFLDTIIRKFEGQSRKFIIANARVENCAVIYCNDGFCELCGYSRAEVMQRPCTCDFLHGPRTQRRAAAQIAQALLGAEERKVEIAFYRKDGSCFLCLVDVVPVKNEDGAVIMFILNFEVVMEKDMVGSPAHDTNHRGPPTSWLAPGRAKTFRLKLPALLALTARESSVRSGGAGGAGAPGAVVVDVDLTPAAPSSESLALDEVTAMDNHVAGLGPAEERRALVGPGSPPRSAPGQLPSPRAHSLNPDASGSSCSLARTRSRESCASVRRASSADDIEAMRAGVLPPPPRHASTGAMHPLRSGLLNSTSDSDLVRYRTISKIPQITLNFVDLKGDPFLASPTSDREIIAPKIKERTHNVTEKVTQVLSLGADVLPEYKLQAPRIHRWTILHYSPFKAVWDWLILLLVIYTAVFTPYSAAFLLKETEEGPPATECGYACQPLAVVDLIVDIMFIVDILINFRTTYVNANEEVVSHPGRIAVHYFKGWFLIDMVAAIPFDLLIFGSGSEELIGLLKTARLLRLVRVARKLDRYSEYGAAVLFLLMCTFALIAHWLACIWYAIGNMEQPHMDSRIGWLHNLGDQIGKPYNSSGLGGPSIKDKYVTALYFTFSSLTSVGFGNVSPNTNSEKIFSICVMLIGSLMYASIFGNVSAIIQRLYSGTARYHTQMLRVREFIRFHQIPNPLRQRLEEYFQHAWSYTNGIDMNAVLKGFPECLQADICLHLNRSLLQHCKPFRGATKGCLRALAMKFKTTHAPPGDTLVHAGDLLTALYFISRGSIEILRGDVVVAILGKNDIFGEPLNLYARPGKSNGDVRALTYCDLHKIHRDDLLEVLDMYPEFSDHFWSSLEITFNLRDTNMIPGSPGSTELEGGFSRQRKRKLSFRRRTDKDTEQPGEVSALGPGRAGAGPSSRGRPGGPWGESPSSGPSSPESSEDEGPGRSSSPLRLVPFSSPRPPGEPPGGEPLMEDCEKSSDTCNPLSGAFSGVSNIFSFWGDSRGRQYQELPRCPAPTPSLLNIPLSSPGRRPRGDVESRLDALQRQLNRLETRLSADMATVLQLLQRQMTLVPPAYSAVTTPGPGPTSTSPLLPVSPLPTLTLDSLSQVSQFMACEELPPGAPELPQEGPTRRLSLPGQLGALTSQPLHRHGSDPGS
Chain of Luciferin 4-monooxygenase (Photinus pyralis) (P08659 whole entry, looked up): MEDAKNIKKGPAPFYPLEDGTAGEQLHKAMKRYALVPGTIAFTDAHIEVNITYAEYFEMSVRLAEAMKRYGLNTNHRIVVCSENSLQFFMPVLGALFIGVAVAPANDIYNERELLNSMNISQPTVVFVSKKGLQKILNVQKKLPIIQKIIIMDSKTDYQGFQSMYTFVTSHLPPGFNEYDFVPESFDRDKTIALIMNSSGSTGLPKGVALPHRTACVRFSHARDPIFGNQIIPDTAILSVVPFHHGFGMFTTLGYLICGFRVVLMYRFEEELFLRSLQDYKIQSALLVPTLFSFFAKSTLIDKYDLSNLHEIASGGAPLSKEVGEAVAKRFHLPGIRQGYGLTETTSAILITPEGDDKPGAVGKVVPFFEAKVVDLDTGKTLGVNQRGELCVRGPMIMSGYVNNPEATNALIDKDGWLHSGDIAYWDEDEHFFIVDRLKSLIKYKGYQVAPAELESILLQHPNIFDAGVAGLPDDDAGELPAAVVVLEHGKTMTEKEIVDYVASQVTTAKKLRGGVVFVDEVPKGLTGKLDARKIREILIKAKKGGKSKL
Chain of DNA polymerase kappa (Homo sapiens) (Q9UBT6 whole entry, looked up): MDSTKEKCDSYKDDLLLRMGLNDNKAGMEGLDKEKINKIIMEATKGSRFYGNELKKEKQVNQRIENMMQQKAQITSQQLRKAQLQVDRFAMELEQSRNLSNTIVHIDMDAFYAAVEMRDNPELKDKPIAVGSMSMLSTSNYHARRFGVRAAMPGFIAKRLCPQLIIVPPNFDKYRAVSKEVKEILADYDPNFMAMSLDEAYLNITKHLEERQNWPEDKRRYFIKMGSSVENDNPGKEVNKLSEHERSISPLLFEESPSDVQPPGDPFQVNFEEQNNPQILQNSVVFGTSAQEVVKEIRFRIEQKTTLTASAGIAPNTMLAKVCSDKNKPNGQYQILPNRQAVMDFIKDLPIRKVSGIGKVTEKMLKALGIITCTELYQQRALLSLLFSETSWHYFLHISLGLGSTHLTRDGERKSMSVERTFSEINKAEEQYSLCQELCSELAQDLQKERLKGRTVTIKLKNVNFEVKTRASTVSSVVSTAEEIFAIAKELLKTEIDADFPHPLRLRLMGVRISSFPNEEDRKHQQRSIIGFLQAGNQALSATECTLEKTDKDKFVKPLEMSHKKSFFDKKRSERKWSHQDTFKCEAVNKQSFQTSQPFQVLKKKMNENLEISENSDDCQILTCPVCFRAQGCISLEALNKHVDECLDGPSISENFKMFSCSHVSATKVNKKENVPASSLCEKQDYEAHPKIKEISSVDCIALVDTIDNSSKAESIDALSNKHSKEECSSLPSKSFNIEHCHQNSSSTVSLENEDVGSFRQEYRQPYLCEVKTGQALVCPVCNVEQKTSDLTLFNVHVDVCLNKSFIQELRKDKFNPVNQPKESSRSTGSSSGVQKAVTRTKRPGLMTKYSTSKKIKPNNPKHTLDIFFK

O=C(O)c1ccccc1C(=O)Nc1ccc(S(=O)(=O)Nc2nccs2)cc1
inactive: Potency [1] | Potency [2] | outcome [3] | Potency [4]

CCN(CC)S(=O)(=O)c1ccc(C(=O)O)cc1
inactive: Potency [1] | Potency [2] | outcome [3] | Potency [4] | outcome [5]

CC(=O)Nc1ccc(OCCOCCOc2ccc(NC(C)=O)cc2)cc1
inactive: Potency [1] | Potency [2] | outcome [3] | Potency [4] | outcome [5]

O=C(CN1CCNCC1)NC1CCCCC1
inactive: Potency [1] | Potency [2] | outcome [3] | Potency [4] | outcome [5]

NC(=O)c1ccc([N+](=O)[O-])cc1Cl
inactive: Potency [1] | Potency [2] | outcome [3] | Potency [4] | outcome [5]

NC(=O)CC[C@@H](N)C(=O)O
inactive: Potency [1] | Potency [2] | outcome [3] | Potency [4] | outcome [5]

CCOC(=O)c1cccnc1
inactive: Potency [1] | Potency [2] | outcome [3] | Potency [4] | outcome [5]

Nc1ccc(C(=O)Oc2ccccc2)c(O)c1
inactive: Potency [1] | outcome [3] | Potency [4] | outcome [5]
active: Potency [2] 6.42 µM

Cc1onc(-c2ccccc2)c1-c1ccc(S(N)(=O)=O)cc1
inactive: Potency [1] | Potency [2] | outcome [3] | Potency [4]

CC(C)(C)C(=O)OCOC(=O)[C@@H]1N2C(=O)[C@@H](NC(=O)[C@H](N)c3ccccc3)[C@H]2SC1(C)C
inactive: Potency [1] | Potency [2] | outcome [3] | Potency [4] | outcome [5]

CCCCCCCCCCCCCCCCN
inactive: Potency [1] | Potency [2] | outcome [3] | Potency [4] | outcome [5]

CCN1CC(CCN2CCOCC2)C(c2ccccc2)(c2ccccc2)C1=O (stereo not drawn)
inactive: Potency [1] | Potency [2] | outcome [3] | Potency [4] | outcome [5]

Cc1cc(OI)c(C(C)C)cc1-c1cc(C(C)C)c(OI)cc1C
inactive: Potency [1] | Potency [2] | outcome [3] | Potency [4] | outcome [5]

CC(=O)Oc1cccc(O)c1
inactive: Potency [1] | Potency [2] | outcome [3] | Potency [4] | outcome [5]

CC(O)CCCCn1c(=O)c2c(ncn2C)n(C)c1=O (stereo not drawn)
inactive: Potency [1] | Potency [2] | outcome [3] | Potency [4] | outcome [5]

CCCCC1(COC(=O)CCC(=O)O)C(=O)N(c2ccccc2)N(c2ccccc2)C1=O
inactive: Potency [1] | Potency [2] | outcome [3] | Potency [4] | outcome [5]

CC(=O)SC[C@@H](Cc1ccccc1)C(=O)NCC(=O)OCc1ccccc1
inactive: Potency [1] | Potency [2] | outcome [3] | Potency [4] | outcome [5]

CCOc1cc(NC(C)=O)ccc1C(=O)OC
inactive: Potency [1] | Potency [2] | outcome [3] | Potency [4] | outcome [5]

NCc1ccc(S(N)(=O)=O)cc1
inactive: Potency [1] | Potency [2] | outcome [3] | Potency [4] | outcome [5]

O=C(Cn1ccnc1[N+](=O)[O-])NCc1ccccc1
inactive: Potency [1] | Potency [2] | outcome [3] | Potency [4] | outcome [5]

Cc1ccc(S(=O)(=O)NC(=O)NC2CCCCCCC2)cc1
inactive: Potency [1] | Potency [2] | outcome [3] | Potency [4] | outcome [5]

COc1ccc(NS(=O)(=O)c2ccc(N)cc2)nn1
inactive: Potency [1] | Potency [2] | outcome [3] | Potency [4] | outcome [5]

CN1C(C)(C)CCCC1(C)C
inactive: Potency [1] | Potency [2] | outcome [3] | Potency [4]

NC(=O)CCCCC1CCSS1 (stereo not drawn)
inactive: Potency [1] | Potency [2] | outcome [3] | Potency [4]

OCc1ccc(Cl)cc1Cl
inactive: Potency [1] | Potency [2] | outcome [3] | Potency [4] | outcome [5]

CC(C)c1cc2c(cc1S(=O)(=O)O)[C@@]1(C)CCC[C@@](C)(C(=O)O)[C@@H]1CC2
inactive: Potency [1] | Potency [2] | outcome [3] | Potency [4] | outcome [5]

NC(N)=NCCN1CCCCCCC1
inactive: Potency [2] | outcome [3] | Potency [4] | outcome [5]

COc1cc(O)cc(O)c1
inactive: Potency [1] | Potency [2] | outcome [3] | outcome [5]

O=C(O)Cn1c(C(=O)Nc2nc(-c3ccccc3Cl)cs2)cc2ccccc21
active: Potency [2] 12.8 µM
inactive: Potency [1] | Potency [4] | outcome [5]

Cc1cccc(C)c1NC(=O)CC12CCCN1CCC2
inactive: Potency [2] | outcome [3] | Potency [4]

Cc1cccc(C(=O)O)c1O
inactive: Potency [1] | Potency [2] | Potency [4]

Cc1ccccc1N=Nc1ccc(N=Nc2c(O)ccc3ccccc23)c(C)c1
inactive: Potency [1] | Potency [2] | outcome [3] | Potency [4] | outcome [5]

NNc1nnc(NN)c2ccccc12
inactive: Potency [1] | outcome [3] | Potency [4] | outcome [5]

COc1ccccc1Oc1c(NS(=O)(=O)c2ccc(C(C)(C)C)cc2)nc(-c2ncccn2)nc1OCCO
inactive: Potency [1] | Potency [2] | Potency [4] | outcome [5]

C[C@@H]1O[C@@H](OC[C@H]2O[C@@H](Oc3c(-c4ccc(O)c(O)c4)oc4cc(O)cc(O)c4c3=O)[C@H](O)[C@@H](O)[C@@H]2O)[C@H](O)[C@H](O)[C@H]1O
inactive: Potency [1] | Potency [2] | Potency [4]

CN/C(=C\[N+](=O)[O-])NCCSCc1csc(CN(C)C)n1
inactive: Potency [1] | Potency [2] | Potency [4]

CC1CCN(CCCC(=O)c2ccc(F)cc2)CC1
inactive: Potency [2] | Potency [4]

NS(=O)(=O)c1ccc(C(=O)O)cc1
inactive: Potency [1] | Potency [2] | Potency [4]

Cc1cccc(Nc2ccccc2C(=O)O)c1C
active: Potency [6] 61.1 µM
inactive: Potency [1] | outcome [3] | Potency [4] | activation [7] 2.22% | outcome [8] | max response [9] -4.01%

Cc1ccsc1C(=CCCN1CCC[C@@H](C(=O)O)C1)c1sccc1C
inactive: Potency [1] | Potency [2] | outcome [3] | outcome [5]

NC(N)=NS(=O)(=O)c1ccc(N)cc1
inactive: Potency [2] | Potency [4] | outcome [5]

O=C(O)CNC(=O)c1ccccc1I
inactive: Potency [1] | outcome [3] | Potency [4]

N[C@@H](Cc1ccc(O)cc1)C(=O)O
inactive: Potency [2] | outcome [3] | Potency [4] | outcome [5]

CCCNC(C)(C)COC(=O)c1ccccc1
inactive: Potency [1] | Potency [2] | outcome [3] | Potency [4] | outcome [5]

CCCCCCCCCCC(CO)CCCCCCCC (stereo not drawn)
inactive: Potency [2] | outcome [3] | Potency [4]

CN(C/C=C/C#CC(C)(C)C)Cc1cccc2ccccc12
inactive: Potency [2] | outcome [3] | outcome [5]
active: Potency [1] 12.6 µM

CCOc1ccc(C(=O)OCCN(CC)CC)cc1
inactive: Potency [2] | outcome [3] | Potency [4]

CN1CCCN=C1COC(=O)C(O)(c1ccccc1)C1CCCCC1 (stereo not drawn)
inactive: Potency [2] | Potency [4] | outcome [5]
active: Potency [1] 2.82 µM

CCCCCCCCCCCCCCCCC(C(=O)O)C(O)(CC(=O)O)C(=O)O (stereo not drawn)
inactive: Potency [1] | outcome [3] | Potency [4] | outcome [5]

CC(C)CCOC(=O)c1ccc(N(C)C)cc1
inactive: outcome [3] | Potency [4]
active: Potency [2] 6.42 µM

O=S1(=O)OC(c2ccc(O)cc2)(c2ccc(O)cc2)c2ccccc21
inactive: Potency [1] | outcome [3] | outcome [5]
active: Potency [4] 10.2 µM

O=C(O)COC(=O)Cc1ccccc1Nc1c(Cl)cccc1Cl
inactive: Potency [2] | outcome [3] | Potency [4]

CCN(CC)CC1CCCCN1CC(=O)N1c2ccccc2C(=O)Nc2cccnc21 (stereo not drawn)
inactive: Potency [2] | outcome [3] | Potency [4] | outcome [5]

Cc1c(NC(=O)c2cccnc2)c(=O)n(-c2ccccc2)n1C
inactive: Potency [2] | outcome [3] | Potency [4]

NS(=O)(=O)c1cc(-c2nn[nH]n2)c(NCc2cccs2)cc1Cl
inactive: Potency [1] | outcome [3] | Potency [4]

O=C(CCBr)N1CCN(C(=O)CCBr)CC1
inactive: Potency [2] | outcome [3] | Potency [4] | outcome [5]

CCS(=O)(=O)CCn1c([N+](=O)[O-])cnc1C
inactive: Potency [2] | outcome [3] | Potency [4] | outcome [5]

COc1ccc2cc(CCC(C)=O)ccc2c1
inactive: Potency [1] | outcome [3] | Potency [4] | outcome [5]

NNC(=O)CP(=O)(c1ccccc1)c1ccccc1
inactive: Potency [1] | Potency [2] | outcome [3] | outcome [5]

O=C1c2ccccc2C(=O)C1c1ccc(Br)cc1
inactive: Potency [1] | outcome [3] | Potency [4] | outcome [5]

O=C1c2ccccc2S(=O)(=O)N1CCCCN1CCN(c2ncccn2)CC1
inactive: Potency [2] | outcome [3]

O=C(/C=C/c1ccccc1)OCc1ccccc1
inactive: outcome [3] | Potency [4]

COc1ccc(-c2cc(=O)c3c(O)cc(O[C@@H]4O[C@H](CO[C@@H]5O[C@@H](C)[C@H](O)[C@@H](O)[C@H]5O)[C@@H](O)[C@H](O)[C@H]4O)cc3o2)cc1O
inactive: Potency [1]
active: Potency [10] 18.9 µM

Source: PubChem BioAssay (NCATS)
